The panel holds about 79,000 compounds, 15% with a hit somewhere; the sample as a whole holds those more often. Values without a mark were called inactive. Active and inactive are the calls of the source. Rule as the data show it: active = growth inhibition above about 70%; inactive = the rest. Where a SMILES comes first, the peptide text is derived from it. The star is where a group is joined. ONp = O=[N+]([O-])c1ccc(O*)cc1; Tos = Cc1ccc(S(=O)(=O)*)cc1
Key:
[1] = NCI Yeast Anticancer Drug Screen. Data for the rad50 strain (AID 155);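 also: 0% = growth of vehicle-only cultures of the same strain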; details: S. cerevisiae rad50 strain growth inhibition; at 50.0 µM; stronger effect = higher value
In short: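 Genetically altered yeast (DNA repair pathway); compound treatment; growth inhibition vs vehicle ctrl.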

[2] = NCI Yeast Anticancer Drug Screen. Data for the mec2-1 strain (AID 157); details: S. cerevisiae mec2-1 strain, at 50.0 µM, stronger effect = higher value
In short: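 Yeast mec2-1 mutant treated with compound. Readout: growth inhibition vs vehicle controls.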

[3] = NCI Yeast Anticancer Drug Screen. Data for the sgs1 mgt1 strain (AID 161);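 also: 0% = growth of cultures given vehicle only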; details: S. cerevisiae sgs1 mgt1 strain, at 50.0 µM, stronger effect = higher value
In short: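 Genetically altered yeast, compound exposure, growth inhibition relative to vehicle.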

[4] = NCI Yeast Anticancer Drug Screen. Data for the cln2 rad14 strain (AID 165);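 also: 0% = growth equal to vehicle treated cultures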; details: S. cerevisiae cln2 rad14 strain, at 50.0 µM, stronger effect = higher value
In short: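 cln2 rad14 yeast strain; compound exposure; growth inhibition read vs vehicle controls.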

[5] = NCI Yeast Anticancer Drug Screen. Data for the bub3 strain (AID 167); details: S. cerevisiae bub3 mutant strain, at 50.0 µM, stronger effect = higher value
In short: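 Yeast carrying a defined mutation is treated with each compound, and growth is compared with that of vehicle-exposed cells to give inhibition.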

[6] = NCI Yeast Anticancer Drug Screen. Data for the mlh1 rad18 strain (AID 175); details: S. cerevisiae mlh1 rad18 strain growth inhibition; at 50.0 µM; stronger effect = higher value
In short: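 Yeast w/ defined DNA-repair lesions; compound exposure; growth vs vehicle controls → % inhibition.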

SMILES	growth inhibition [1]	growth inhibition [2]	growth inhibition [3]	growth inhibition [4]	growth inhibition [5]	growth inhibition [6]
NS(=O)(=O)c1ccc(N=C2C=CC(=O)C=C2)cc1	13.6%	4.5%	-0.2%	-36.4%	-4.05%	-3.95%
Cc1ccc(N=CC=C2C=CN(O)C=C2)nc1	-8%	-10.9%	-0.85%	-19.2%	-19.1%	-10.5%
N#CC1(OC2OC(CO)C(O)C(O)C2O)C=CCC1 (configuration not stated)	8.1%	-33%	4.45%	-7.45%	-12.9%	-3.05%
O/N=C(/CC(O)(C(F)(F)F)C(F)(F)F)c1ccccc1	-9.1%	-18%	-7.9%	-38.8%	-6.9%	11.8%
CCCCSc1n[nH]c(C2CCC(=O)N2Cc2ccccc2)n1 (configuration not stated)	-14.8%	-19.1%	-0.8%	-12.9%	-3.5%	-6%
Cc1c(C(=O)O)[nH]c2c(Cl)ccc(C)c2c1=O	-34.2%	-9.15%	9.5%	-44.5%	9.8%	4.75%
O=C1c2c(c3c4ccccc4[nH]c3c3[nH]c4ccccc4c23)C(=O)N1Cc1ccccc1	-9.4%	-5.95%	4.95%	-6.6%	-5.45%	10.2%
O=S(=O)(c1cnccc1N1CCN(CCO)CC1)N1CCCC1	6.4%	-11.2%	8.5%	-7.6%	3.05%	-1.5%
O=C1C2C3C=C4c5ccccc5N(c5ccccc5)C4([C@@H]2C(=O)N1c1ccc(F)cc1)[C@H]1C(=O)N(c2ccc(F)cc2)C(=O)[C@@H]31 (some centres not stated)	35%	23.6%	11.5%	40.1%	21.4%	34.9%
CC1=C(C(=O)CC(=O)C(=O)Nc2ccc(Cl)cc2Cl)Sc2ccccc2N1	-5.65%	-11.2%	-20.1%	-6.1%	2.55%	3.45%
O=C1CNC(=O)N1	-38.1%	23.8%	2%	-11.7%	3.85%	-38.2%
CC1(C)C=C(C(=O)ON2C(=O)CCC2=O)C(C)(C)N1O	-4.85%	-25.9%	-14.5%	12.7%	-19.1%	-16.1%
O=C(/C=C(\N=P(c1ccccc1)(c1ccccc1)c1ccccc1)C(F)(F)C(F)(F)C(F)(F)C(F)(F)C(F)(F)C(F)(F)C(F)(F)F)c1ccccc1	-16.1%	-13.2%	-17.3%	0.65%	14.2%	-3%
COc1cccc(C[n+]2cc([O-])on2)c1	-16.1%	26.1%	-3.3%	-27.5%	21.1%	18.4%
CCOc1ccc(C2=NN(CC)C(=O)C(C3C(=O)N(c4ccccc4)N=C3C)C2)cc1 (configuration not stated)	4.8%	-7.3%	-0.35%	-30.9%	-22.3%	-10.2%
N=c1c2ccccc2nc2oc3ccccc3n12	48.8%	12%	7.7%	13.2%	24.9%	6.5%
O=C(Nc1ccccc1C(=O)N/N=C/c1ccccc1Cl)c1ccccc1Cl	-36.5%	-14.1%	5.1%	-25.9%	0.25%	4.1%
O=C1CCCCC1N1CCCCC1 (configuration not stated)	-4.95%	-14.7%	10.8%	2.65%	-1.3%	0%
Cc1ccc(N=C(Nc2ccc(C)cc2)C(c2ccccc2)c2ccccc2)cc1	12%	-1.85%	5.9%	7.65%	6.5%	30.6%
O=C(O)CNc1ccc(C(=O)O)cc1	-20.9%	-10.1%	-11.3%	41.1%	-51.7%	-11.7%
S=c1c2ccccc2c(=S)n2n1CC=CC2	7.6%	6.95%	2.3%	0%	16.8%	15.7%

SMILES	growth inhibition [1]	growth inhibition [2]	growth inhibition [3]	growth inhibition [4]	growth inhibition [5]	growth inhibition [6]
CC(C)=NNC(=O)c1ccc([N+](=O)[O-])cc1	9.35%	0.95%	2.1%	5.1%	3.65%	10.4%
CC(C)c1ccc2c(c1)CCC1C(C)(C)[C@@H](O)CC[C@]21C (some centres not stated)	-15.3%	-40.1%	-23.2%	19.4%	-32.6%	-22.3%
Cc1ccc(N=Nc2ccc([N+](=O)[O-])cc2)c([N+](=O)[O-])c1	10.9%	-11.2%	-4.5%	17.4%	18.4%	-12.6%
O=C(CCl)Nc1cc2ccccc2c2ccccc12	0.65%	-23.6%	-10.9%	1.6%	9.6%	8.6%
COC(=O)/C(=C\c1ccccc1[N+](=O)[O-])c1ccc2c(c1)OCO2	23.6%	-10.1%	3.2%	-38.5%	9.6%	14.4%
CNC(=O)C(C)Oc1ccc(OCC2CCCCC2)cc1 (configuration not stated)	-0.8%	-44.2%	-14.4%	-35.5%	-46.9%	-55.6%
CCOCC(=O)N[C@H]1CCc2cc(OC)c(OC)c(OC)c2-c2ccc(OC)c(=O)cc21	9.45%	-32.8%	22.4%	-2.6%	9.35%	4%
COc1ccc2c(c1)CCC(c1nc3ccc(C)cc3[nH]c1=O)C2=O (configuration not stated)	7.95%	8.5%	7.95%	9.1%	-4.65%	22.6%
ClCC1CCC(CCl)CC1 (configuration not stated)	-31.6%	-18.4%	-15.2%	-5.95%	-21.7%	-16.1%
O=c1[nH]c(=O)n(C2OC(CO)C(O)C2O)cc1Oc1ccccc1 (configuration not stated)	7.8%	2.9%	4.2%	12.4%	-0.4%	-13.8%
Cc1ccc(S(=O)(=O)NCC(=O)NCC(=O)Oc2ccc([N+](=O)[O-])cc2)cc1 (Tos-Gly-Gly-ONp)	52.7%	13%	42.2%	18.8%	2%	16%
CCc1ccccc1OCc1ccccc1	18.4%	11.8%	14.2%	6.9%	1%	1.75%
O=C(O)Cc1cc(Cl)ccc1Cl	-4%	8.85%	8.7%	-2.55%	-1.2%	-9.05%
CCOC(=O)/C=C(\N)c1ccccc1	-7.8%	-13.2%	-15.6%	-43.8%	-30.4%	-6.8%
Nc1nc(N)c(N)c(Nc2ccc(Cl)cc2)n1	27.5%	22.3%	9%	21.4%	-1.95%	2.5%
O=c1c2ccccc2[nH]c2c(O)ccc(O)c12	18.3%	-1.65%	6.55%	7.65%	-1.55%	12.7%
C1=N/C=C\C=C/c2ccc[n+](CCCCC[n+]3ccccc3-c3ccccn3)c21	81.5% (active)	63.5%	86.8% (active)	63.1%	36.7%	75.2% (active)
O=C(O)Cc1ccccc1C(=O)O	12.9%	2.3%	7.7%	13.8%	-19%	-5%
CCOC(=O)/C(N=Nc1ccc(O)cc1)=C(\C)O	-6.4%	28.4%	17.7%	24.9%	-1.2%	-0.65%
O=c1[nH]c2cc(Cl)ccc2c2cc(Cl)ccc12	39.9%	7.6%	16.6%	-3.3%	-0.3%	52.2%
Cc1cc(=O)oc2c(C)c(O)ccc12	0%	-16.5%	-3.15%	13.7%	-16.6%	16.4%
